Compound activity deposited in PubChem BioAssay by National Center for Advancing Translational Sciences (NCATS).
Rows were chosen to be rich in hits. Some 10% of all compounds tested hit in one or more screens of this group.
ALOX12 inhib: blocks human 12-lipoxygenase activity; P18054; purified 12-hLO, xylenol orange hydroperoxide absorbance; Potency, µM (top dose mostly 57.1 µM), without a hit: at the highest dose activity change, negative = inhibition, hits mostly inhibitors; 150,000 compounds, 0.12% hits; also: potency is read from the fitted curve at half-maximal effect; nearly all actives have a fitted effect of over 55% in size
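Hydroperoxide formation by human 12-lipoxygenase from 40 uM arachidonic acid was followed colorimetrically via ferric-xylenol orange complex, using the 573/405 nm absorbance ratio. Enzyme concentration was 150 nM, with 30 min reaction at room temperature.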
GLA spleen mod: inhibits or activates alpha-galactosidase in human spleen homogenate. P06280. human spleen homogenate, 4MU-alpha-Gal fluorescence, 40 min. Potency, µM (top dose mostly 80 µM), for the others: at the top dose activity change, negative = inhibition, actives largely listed as inhibitors. 240,000 compounds, 0.008% hits. AID 2107;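 also: potency is read from the fitted curve at half-maximal effect; 0% = enzyme with vehicle and -100% = no enzyme basal signal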
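Human spleen homogenate (1 ug) as enzyme source, 4-methylumbelliferyl-alpha-D-galactopyranoside 1 mM final, citrate/phosphate pH 5.0 with 0.01% Tween-20. Compounds 40 min at 37C, NaOH/glycine stop; fluorescence Ex 365/Em 440, Hill-fit AC50.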
GLA inh pH 4.5: alpha-galactosidase A (human) inhibition, pH 4.5; activity change, negative = inhibition, % at 105 µM; AID 1467; purified enzyme, 4-MU-alpha-Gal fluorescence, pH 4.5; 230,000 tested, under 10 active;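 also: 0% = full activity with enzyme and -100% = basal without enzyme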
PNC assembly inh: blocks assembly of the perinucleolar compartment; activity change (PNC), negative = inhibition, % at 10 µM; AID 2417; 140,000 compounds, 3.1% hits; PC3M PTB-GFP, PNC prevalence imaging, 16 h; stronger effect = lower value;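 active = readout at or below -70, meaning at least 70% loss of cells showing the perinucleolar compartment, a nuclear body marking cancer cells; inconclusive = readout between -30 and a set limit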;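 also: plate controls were DMSO wells for no effect and camptothecin positive control wells for full effect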
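Read-out is percentage of cells bearing a perinucleolar compartment, from automated 20x imaging of fixed, Hoechst-stained PC3M PTB-GFP cells. Cells were seeded 4 h, then exposed 16 h to compound (23 nl of library stock) in duplicate plates.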
HPGD block: HPGD (human) dehydrogenase inhibition | purified HPGD, NADH fluorescence kinetic, PGE2 substrate | Potency, µM, for the others: top-dose activity change, negative = inhibition, most hits filed as inhibitors | 150,000 compounds, 4.3% hits | AID 894; active = well fitted inhibition curve with a large enough effect, not every such curve was filed as active; inconclusive = small, poorly fitted or top-dose-only effect, or another doubt; inactive = no such curve, though single readings can be large or run the other way; also: potency is read from the fitted curve at half-maximal effect
Target sequence (P15428 whole entry, looked up): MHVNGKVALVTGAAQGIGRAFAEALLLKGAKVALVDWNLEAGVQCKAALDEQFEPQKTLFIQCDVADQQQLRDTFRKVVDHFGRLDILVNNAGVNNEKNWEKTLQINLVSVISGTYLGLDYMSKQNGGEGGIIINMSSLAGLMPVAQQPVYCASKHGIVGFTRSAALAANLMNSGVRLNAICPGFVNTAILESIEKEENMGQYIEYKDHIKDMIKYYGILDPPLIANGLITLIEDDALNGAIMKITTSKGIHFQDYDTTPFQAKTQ
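20 nM HPGD preincubated 15 min at room temperature with compound in 50 mM Tris-HCl pH 8, 0.01% Tween 20. Started with 1 mM NAD+ and 30 uM prostaglandin E2; NADH fluorescence (360/450 nm) read 5 times over 30-s intervals, last minus first.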
ALDH1A1 inh: ALDH1A1 (human) enzyme inhibition | Purified ALDH1A1, NADH fluorescence, propionaldehyde substrate | P00352 | 220,000 compounds, 7.3% hits | Potency, µM (series often up to 75.3 µM), inactives show top-dose activity, negative = inhibition, most hits filed as inhibitors; active = well fitted inhibition curve with a large enough effect, not every such curve was filed as active; inconclusive = small, poorly fitted or top-dose-only effect, or another doubt; inactive = no such curve, though single readings can be large or run the other way;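 also: potency is read from the fitted curve at half-maximal effect; plate controls were no enzyme wells and a reference inhibitor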
Target sequence (P00352 whole entry, looked up): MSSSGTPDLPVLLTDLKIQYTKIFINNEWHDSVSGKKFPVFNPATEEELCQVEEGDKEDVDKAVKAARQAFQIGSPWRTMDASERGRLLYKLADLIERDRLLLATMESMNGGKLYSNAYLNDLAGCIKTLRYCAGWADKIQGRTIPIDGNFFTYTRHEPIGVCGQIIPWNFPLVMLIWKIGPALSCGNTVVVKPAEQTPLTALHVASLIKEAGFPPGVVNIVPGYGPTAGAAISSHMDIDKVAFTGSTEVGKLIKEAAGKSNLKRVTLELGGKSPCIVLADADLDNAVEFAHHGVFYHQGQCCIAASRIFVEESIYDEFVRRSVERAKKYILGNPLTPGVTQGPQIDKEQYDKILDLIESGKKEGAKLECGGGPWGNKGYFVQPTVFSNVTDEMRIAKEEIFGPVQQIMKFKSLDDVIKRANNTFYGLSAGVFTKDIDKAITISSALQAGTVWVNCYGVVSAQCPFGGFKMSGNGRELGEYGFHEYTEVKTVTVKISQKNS
An asterisk follows results filed as active; [ ] = another dose, or the depositor's remark. Unless noted, calls follow the shape of the dose curve; as a rule, active = well fitted curve in the direction sought with a large enough effect; inconclusive = small, poorly fitted or top-dose-only effect, or another doubt; inactive = no such curve, though single readings can be large; an effect the other way counts as inactive or inconclusive. Unless noted, % is scaled to controls: 0 for no effect and ±100 for the full control effect.

How did COc1cc(/C=C2/SC(=NCc3ccccc3)N(Cc3ccccc3)C2=O)ccc1O do in these assays?
ALOX12 inhib: -23%; GLA spleen mod: 4%; GLA inh pH 4.5: -9; PNC assembly inh: -14; HPGD block: -26%; ALDH1A1 inh: 2.2µM*

How did Cc1ccc(C)c(S(=O)(=O)N2CCN(CC(=O)N3CCc4ccccc4C3)CC2)c1 do in these assays?
ALOX12 inhib: -24%; GLA spleen mod: 7%; GLA inh pH 4.5: -7; PNC assembly inh: 3; HPGD block: -8%; ALDH1A1 inh: 18µM*

How did N#Cc1c(NC(=O)c2cccnc2)sc2c1CCC2 do in these assays?
ALOX12 inhib: -16%; GLA spleen mod: 2%; GLA inh pH 4.5: -10; PNC assembly inh: -10; HPGD block: -2%; ALDH1A1 inh: -15%

How did CSCCC(NC(=O)c1ccccc1)C(=O)OCC(=O)c1ccc[nH]1 (centres undefined) do in these assays?
ALOX12 inhib: 2%; GLA spleen mod: 7%; GLA inh pH 4.5: 2; PNC assembly inh: 9; HPGD block: -3%; ALDH1A1 inh: 2%

Results for Brc1ccc(/C=N/Nc2ncnc3c2cnn3Cc2ccccc2)cc1 ?
ALOX12 inhib: 10%; GLA spleen mod: -18%; GLA inh pH 4.5: 8; PNC assembly inh: -15; HPGD block: inconclusive; ALDH1A1 inh: 2%

What do the screens show for `CC(=O)c1sc(C(=O)O)c(-c2ccco2)c1-c1ccco1`?
GLA spleen mod: 2%; GLA inh pH 4.5: -4; ALDH1A1 inh: 3%

Results for Cc1ccc(N2C(=O)c3ccccc3C2=O)cc1Cl ?
ALOX12 inhib: -1%; GLA spleen mod: 5%; GLA inh pH 4.5: 2; PNC assembly inh: 16; HPGD block: -11%; ALDH1A1 inh: 8%

Results for COc1ccc(OC)c(/C=N/N=C2\SCC(=O)N2Cc2ccco2)c1 ?
ALOX12 inhib: -2%; GLA spleen mod: 11%; GLA inh pH 4.5: -8; PNC assembly inh: -4; HPGD block: -15%; ALDH1A1 inh: 5µM*

What do the screens show for `CCOC(=O)c1ccc(N2C(=O)C3C(/C=C/c4ccccc4)OC4(C(=O)c5ccccc5C4=O)C3C2=O)cc1` (centres undefined)?
ALOX12 inhib: -2%; GLA spleen mod: -18%; GLA inh pH 4.5: -7; PNC assembly inh: 0; HPGD block: -11%; ALDH1A1 inh: 7%

What do the screens show for `O=S(=O)(NC1CCCCC1Oc1ccccc1)c1ccc(Cl)cc1` (centres undefined)?
ALOX12 inhib: 4%; GLA spleen mod: 0%; GLA inh pH 4.5: -7; PNC assembly inh: inconclusive; HPGD block: -2%; ALDH1A1 inh: inconclusive

What do the screens show for `CN1CC(O)C2=CC(=O)C(=O)C=C21` (centres undefined)?
GLA spleen mod: 0%; ALDH1A1 inh: -13%

How did CC(C)=NO[C@@H](C)CN1CCCCc2nc(C)c(C)cc21 do in these assays?
GLA spleen mod: 0%[17.5 µM]; ALDH1A1 inh: -7%[13.5 µM]

What do the screens show for `O=C1C=CCC(/C=C/c2ccccc2)O1` (centres undefined)?
ALOX12 inhib: -2%; GLA spleen mod: 7%; GLA inh pH 4.5: -7; PNC assembly inh: inconclusive; HPGD block: -2%; ALDH1A1 inh: 2%

Results for CCn1ncc(/C=C2/SC(=S)NC2=O)c1C ?
ALOX12 inhib: -6%; GLA spleen mod: -22%; GLA inh pH 4.5: 5; PNC assembly inh: 30; HPGD block: 16µM*; ALDH1A1 inh: -13%

How did COc1ccccc1N1Cc2ccccc2C1 do in these assays?
ALOX12 inhib: -6%; GLA spleen mod: 5%; GLA inh pH 4.5: -8; PNC assembly inh: inconclusive; HPGD block: inconclusive; ALDH1A1 inh: 8.9µM*

How did CC(=O)Oc1cccc(N2C(=O)C3C4C=CC(C4)C3C2=O)c1 (centres undefined) do in these assays?
ALOX12 inhib: -4%; GLA spleen mod: -6%; GLA inh pH 4.5: 8; PNC assembly inh: -1; HPGD block: -10%; ALDH1A1 inh: 10%

Results for Cc1ccc(-c2csc(N/N=C/C=C/c3ccccc3)n2)cc1 ?
ALOX12 inhib: -18%; GLA spleen mod: -4%; GLA inh pH 4.5: -2; PNC assembly inh: 90; HPGD block: -26%; ALDH1A1 inh: 22µM*

How did O=C(NC(=S)N1CCN(C/C=C/c2ccccc2)CC1)c1ccc(Cl)nc1 do in these assays?
GLA spleen mod: 3%; GLA inh pH 4.5: -5; ALDH1A1 inh: 18µM*

Results for CCCC(=O)N(C)c1nnc(-c2ccc(OC)cc2)s1 ?
ALOX12 inhib: -1%; GLA spleen mod: -7%; GLA inh pH 4.5: -2; PNC assembly inh: -8; HPGD block: -17%; ALDH1A1 inh: 28µM*

Results for NNc1nc2ccc(Cl)cc2s1 ?
ALOX12 inhib: inconclusive; GLA spleen mod: -1%; GLA inh pH 4.5: 3; PNC assembly inh: 46; HPGD block: -17%; ALDH1A1 inh: 35µM*

What do the screens show for `Cc1nn(-c2ccccc2)c(N2CCCC2)c1/C=N/NC(=S)Nc1ccccc1F`?
ALOX12 inhib: 3%; GLA spleen mod: -3%; GLA inh pH 4.5: -1; PNC assembly inh: -86*; HPGD block: inconclusive; ALDH1A1 inh: inconclusive

How did CSc1nnnn1-c1ccc(C(=O)O)cc1 do in these assays?
ALOX12 inhib: -4%; GLA spleen mod: -3%; GLA inh pH 4.5: 3; PNC assembly inh: 19; ALDH1A1 inh: 0%

Results for Cn1nnc2sc3c(c2c1=O)CCCC3 ?
ALOX12 inhib: -7%; GLA spleen mod: -13%; GLA inh pH 4.5: -2; PNC assembly inh: inconclusive; HPGD block: 32µM*; ALDH1A1 inh: 13µM*

What do the screens show for `O=C1C=C[C@@H](O)[C@@H]2[C@H]3C(=O)N(c4ccc(F)cc4F)C(=O)[C@@H]3CC[C@@H]12`?
GLA spleen mod: -26%[17.5 µM]; ALDH1A1 inh: inconclusive

What do the screens show for `O=C1CN2CCC1C/C2=C\c1ccnc2c(Cl)cccc12` (centres undefined)?
GLA spleen mod: 7%; GLA inh pH 4.5: 6

How did O=C1Nc2ccccc2N=C(c2ccccc2)C1N1CCOCC1 (centres undefined) do in these assays?
ALOX12 inhib: -3%; GLA spleen mod: 13%; GLA inh pH 4.5: 4; PNC assembly inh: inconclusive; HPGD block: -11%; ALDH1A1 inh: 22µM*

Results for COC(=O)c1cc(NC(=O)Nc2ccccc2OC)cc(C(=O)OC)c1 ?
ALOX12 inhib: -7%; GLA spleen mod: 1%; GLA inh pH 4.5: 4; PNC assembly inh: -10; HPGD block: inconclusive; ALDH1A1 inh: -114%

What do the screens show for `CCn1c(COc2cccc(C)c2C)nnc1SCC(=O)N1CCN(c2ccc(OC)cc2)CC1`?
ALOX12 inhib: -1%; GLA spleen mod: 1%; GLA inh pH 4.5: -3; PNC assembly inh: -3; HPGD block: -7%; ALDH1A1 inh: -9%
